In the supplement of paper PMC11018630:
Counter-ions that a name gives are not always drawn. ± gives the standard deviation of the averaged measurements. In all, about 1,100 compounds were measured (“day of extracellular matrix detachment from plate”: median about 16, lowest 2% from about 10 on). This is one part of a sample in which the lowest values are shown more often than they occur.

The molecules below were run on RDEB dermal fibroblasts EB71 (assay: day of extracellular matrix detachment from plate (days); higher = delayed detachment (less fibrotic matrix)). Conditions: compound concentration: 10 uM.

`O=C(O)CCC(=O)c1ccc(-c2ccccc2)cc1` [Fenbufen] and `Nc1ccc(C(=O)NCC(=O)O)cc1` [Sodium 4-aminohippurate Hydrate] are the same in “day of extracellular matrix detachment from plate” value (shortened to “day”): 13 for the first, 13 for the second.

Going from `Nc1nc(=O)n([C@@H]2CS[C@H](CO)O2)cc1F` [Emtricitabine] to `O=c1ccn([C@@H]2O[C@H](CO)[C@@H](O)[C@H]2O)c(=O)[nH]1` [Uridine], the “day” value falls from 19.3 ± 6.3 to 12.

`COc1ccc(CC2c3cc(OC)c(OC)cc3CC[N+]2(C)CCC(=O)OCCCCCOC(=O)CC[N+]2(C)CCc3cc(OC)c(OC)cc3C2Cc2ccc(OC)c(OC)c2)cc1OC` (centres undefined) [Atracurium Besylate] and `COc1ccc(C[C@@H]2c3cc(OC)c(OC)cc3CC[N@+]2(C)CCC(=O)OCCCCCOC(=O)CC[N@@+]2(C)CCc3cc(OC)c(OC)cc3[C@H]2Cc2ccc(OC)c(OC)c2)cc1OC` [Cisatracurium Besylate] are within error of each other in “day” value: 15.7 ± 6.3 for the first, 10 ± 1.7 for the second.

Compared with `CCC(=O)O[C@@H](O[P@](=O)(CCCCc1ccccc1)CC(=O)N1C[C@H](C2CCCCC2)C[C@H]1C(=O)O)C(C)C` [Fosinopril Sodium], `O=C(c1cc(Cc2n[nH]c(=O)c3ccccc23)ccc1F)N1CCN(C(=O)C2CC2)CC1` is higher in “day” value: 19 for the first, 27.8 ± 5.5 for the second.

Compared with `OC(Cn1cncn1)(Cn1cncn1)c1ccc(F)cc1F` [Fluconazole], `COc1cc2ncnc(Nc3ccc(F)c(Cl)c3)c2cc1OCCCN1CCOCC1` [Gefitinib (ZD1839)] is higher in “day” value: 12.7 ± 2.9 for the first, 29.4 ± 6 for the second.

Going from `Cn1c(=O)c2c(ncn2CC2OCCO2)n(C)c1=O` [Doxofylline] to `CCCc1nc(C)c2c(=O)nc(-c3cc(S(=O)(=O)N4CCN(CC)CC4)ccc3OCC)[nH]n12` [Vardenafil HCl Trihydrate], the “day” value rises from 13 to 16.

Going from `CN(C)CCC[C@@]1(c2ccc(F)cc2)OCc2cc(C#N)ccc21` [Escitalopram Oxalate] to `COC(=O)C1=C(C)NC(C)=C(C(=O)OCCN2CCN(C(c3ccccc3)c3ccccc3)CC2)C1c1cccc([N+](=O)[O-])c1` (centres undefined) [Manidipine 2HCl], the “day” value rises from 13 to 18.3 ± 4.

`O=C[C@H](O)[C@@H](O)[C@H](O)CO` [Xylose] and `OC[C@@H](O)[C@@H](O)[C@H](O)[C@H](O)CO` [D-Mannitol] are within error of each other in “day” value: 10 ± 1.7 for the first, 13.7 ± 8.1 for the second.

Compared with `OC[C@@H](O)[C@@H](O)[C@H](O)[C@@H](O)CO` [Sorbitol], `COC(=O)C1=C(C)NC(C)=C(C(=O)OCCN2CCN(C(c3ccccc3)c3ccccc3)CC2)C1c1cccc([N+](=O)[O-])c1` (centres undefined) [Manidipine] is higher in “day” value: 16 for the first, 20.3 ± 2.3 for the second.

`N#C[C@@H]1C[C@@H]2C[C@@H]2N1C(=O)[C@@H](N)C12CC3CC(CC(O)(C3)C1)C2` [Saxagliptin hydrate] was tested, and the “day” value was 16.3 ± 1.1.
